# Compound activity from PubChem BioAssay.
# AmpC inh detg = inhibitors of E. coli AmpC beta-lactamase with detergent. actives 0.041% (n = 370,000). AmpC hydrolysis of nitrocefin, absorbance 480 nm, 0.01% Triton. Potency, µM (titrated, usually from 114 µM), for inactives: at the top dose activity change, negative = inhibition, hits mostly inhibitors. AID 485294;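 also: 0% = no-compound wells and -100% = no-enzyme wells; nearly all actives have a fitted effect of over 25% in size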
# Target sequence (P00811 whole entry, looked up): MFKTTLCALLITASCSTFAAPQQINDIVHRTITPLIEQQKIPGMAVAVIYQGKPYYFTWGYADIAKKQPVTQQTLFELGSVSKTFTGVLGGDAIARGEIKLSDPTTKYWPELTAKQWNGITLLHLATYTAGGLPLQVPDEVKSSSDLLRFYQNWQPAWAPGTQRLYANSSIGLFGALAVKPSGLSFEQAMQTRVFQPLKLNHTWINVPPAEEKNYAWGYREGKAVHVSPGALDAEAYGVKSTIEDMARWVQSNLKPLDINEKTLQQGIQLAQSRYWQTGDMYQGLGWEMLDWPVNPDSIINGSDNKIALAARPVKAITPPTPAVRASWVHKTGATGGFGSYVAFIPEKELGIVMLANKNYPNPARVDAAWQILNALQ
#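 AmpC (5.3 nM in the dispensed reagent) in 20 mM phosphate pH 7.0 with 0.01% (detergent screen) or 0.0001% Triton X-100 was preincubated with compounds for 15 min at room temperature. Nitrocefin was then added from an 800 uM solution, and hydrolysis was followed at 480 nm.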
# Pf growth 96h = P. falciparum growth inhibition at 96 hour, primary screen for plastid delayed-death inhibitors; P. falciparum luciferase reporter growth, 96 h; Potency, µM (highest dose often 28.7 µM), for the others: at the highest dose activity change, negative = inhibition, most hits filed as inhibitors; actives 6.9% (n = 320,000); AID 504834; also: % is scaled to controls: 0 for no effect and ±100 for the full control effect
#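 Cell-based qHTS: luciferase-tagged P. falciparum in erythrocytes (2% hematocrit, 0.05% parasitemia final) incubated with compounds for 96 hours, 37 C, 5% CO2; luciferase detection reagent then added and luminescence measured.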
# Pf growth 48h = inhibits P. falciparum growth in the first generation, 48 h | P. falciparum luciferase growth in erythrocytes, 48 h | actives 5.9% (n = 310,000) | Potency, µM (highest dose often 28.7 µM), for inactives: at the top dose activity change, negative = inhibition, actives largely listed as inhibitors; also: % is scaled to controls: 0 for no effect and ±100 for the full control effect
#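 Luciferase-expressing P. falciparum in infected erythrocytes (2% hematocrit, 0.1% parasitemia final) in RPMI 1640/0.5% Albumax were exposed to compound for 48 hours at 37 C, 5% CO2; growth read as luminescence.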
# SARS PLP yeast = SARS-CoV PLP inhibition in yeast | S. cerevisiae expressing SARS-CoV PLpro, growth rescue | Potency, µM (highest dose often 32.9 µM), for the others: at the highest dose activity, positive = growth rescue, most hits filed as activators | actives 0.19% (n = 330,000) | AID 485353; calls by dose curve; also: 0% is about no effect; nearly all actives have a fitted effect of over 55% in size
# Sm TGR block = S. mansoni TGR enzyme inhibition; Q962Y6; purified TGR, DTNB reduction, TNB absorbance 405 nm; Potency, µM (titrated, usually from 114 µM), without a hit: at the top dose activity change, negative = inhibition, actives largely listed as inhibitors; actives 3% (n = 360,000); AID 485364; also: % is scaled to controls: 0 for no effect and ±100 for the full control effect; nearly all actives have a fitted effect of over 60% in size
#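 Kinetic colorimetric format: TGR-catalysed, NADPH-driven DTNB reduction monitored via TNB absorbance. Enzyme dispensed at 20 nM; compound exposure 15 min at room temperature before reaction start.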
# AmpC no deterg = inhibitors of E. coli AmpC beta-lactamase without detergent. AmpC nitrocefin hydrolysis, absorbance 480 nm, 0.0001% Triton. Potency, µM (top dose mostly 57.1 µM), inactives show at the highest dose activity change, negative = inhibition, actives largely listed as inhibitors. actives 0.52% (n = 330,000). AID 485341;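 also: plate controls were no compound for no effect and no enzyme for full effect; nearly all actives have a fitted effect of over 20% in size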
#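 AmpC (5.3 nM in the dispensed reagent) in 20 mM phosphate pH 7.0 with 0.01% (detergent screen) or 0.0001% Triton X-100 was preincubated with compounds for 15 min at room temperature. Nitrocefin was then added from an 800 uM solution, and hydrolysis was followed at 480 nm.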
# Active calls of the source: *; ? = inconclusive; nt = not tested or not shown; [ ] = another dose, or the depositor's remark. Rows were chosen to be rich in hits. Some 12% of all compounds tested hit in one or more screens of this group. Unless noted, calls follow the shape of the dose curve; as a rule, active = well fitted curve in the direction sought with a large enough effect; inconclusive = small, poorly fitted or top-dose-only effect, or another doubt; inactive = no such curve, though single readings can be large; an effect the other way counts as inactive or inconclusive. Potency is read from the fitted curve at half-maximal effect.
SMILES,AmpC inh detg,Pf growth 96h,Pf growth 48h,SARS PLP yeast,Sm TGR block,AmpC no deterg
CCc1ccc2c(c1)-c1ccccc1S(=O)(=O)N2CC(=O)N1CCC(C)CC1,15%,nt,nt,nt,-1%,nt
Cc1nn(-c2ccccc2)c2c1C(c1ccc(Cl)cc1)N(c1ccccc1)C(=O)N2 (stereo unspecified),-3%,13µM*,13µM*,-34%,-9%,-5%
COc1ccc(CCn2c(N)c(C#N)c3nc4ccccc4nc32)cc1OC,0%,56%,5.9µM*,-2%,43%,47%
Cc1cc2c3c(c1C)C1(C(=O)N3C(C)(C)CC2C)C(C#N)=C(N)OC2=C1C(=O)CC(C)(C)C2 (stereo unspecified),2%,9.3µM*,13µM*,14%,8%,172%
Cc1ccc2c(c1)c1c(c(=O)n(Cc3ccccc3)c(=O)n1Cc1ccccc1F)n2C,-8%,nt,nt,nt,-1%,nt
O=C(CSc1nnc2[nH]c(=O)cc(-c3ccccc3)n12)Nc1cc(C(F)(F)F)ccc1Cl,0%,nt,nt,nt,12%,nt
CCCCC(C(=O)NC1CCCC1)N(C(=O)c1snc(C(N)=O)c1N)c1ccc(C)cc1 (stereo unspecified),-5%,49%,?,1%,-9%,-21%
NC[C@@H]1O[C@H](C23CC4CC(CC(C4)C2)C3)Cc2c1ccc(O)c2O,7%,5.9µM*,9.3µM*,-3%,7.9µM*,-9%
N#Cc1nc(COc2ccccc2Cl)oc1NCc1cccnc1,1%,-13%,-7%,3%,7.1µM*,84%
Cn1c(=O)n(C)c2cc(N3CCCCC3)c(NC(=O)c3cccc(Cl)c3)cc21,0%,?,10µM*,6%,-25%,-16%
Cc1nn(Cc2ccccc2)c(Cl)c1/C=C/C(=O)OC(C)C(=O)N1CCCC1 (stereo unspecified),11%,3.7µM*,1.7µM*,1%,5%,31%[11.4 µM]
CC(C)c1cc(C(=O)N2CCCC(N3CCN(c4ccc(F)cc4)CC3)C2)no1 (stereo unspecified),-1%,-9%,?,1%,-8%,-5%
Cc1cccc(CS(=O)(=O)Cc2ccc(C(=O)O)o2)c1,-1%,10%,3%,2%,25µM*,-46%
Cc1cccc(NC(=O)c2ccccc2NC(=O)c2ccco2)c1,0%,0%,?,1%,-28%,6.3µM*
COc1ccc(NC(=O)c2nn(C34CC5CC(CC(C5)C3)C4)cc2[N+](=O)[O-])cc1,-13%,-1%,4.7µM*,6%,-1%,-57%
O=C(CCNc1cc(Cl)cc(Cl)c1)c1ccco1,0%,?,37%,-18%,?,-9%
Cc1cccc(OCC(=O)Nc2ccccc2N2CCCCC2)c1C,9%,1.9µM*,12µM*,0%,13%,-28%
CN(CCO)c1nc(N)c2c(N)nc3c(c2c1C#N)CC(=O)N3C1CCCC1,6%,?,?,4%,3%,96%
COC(=O)C1=C(c2cccc(OCc3ccccc3)c2)C[C@@H]2CC[C@H]1N2C(=O)NCc1cccc(OC)c1,0%,4.1µM*,10µM*,-3%,7%,-5%
Cn1cncc1C#Cc1ccc2cc(CCCO)oc(=O)c2c1,-1%,?,-6%,-1%,-14%,-12%
O=C(c1ccco1)N1CCN(CCCCOc2ccc(F)cc2)CC1,8%,?,-12%,-8%,-8%,49%
Cc1ccccc1-n1c(O)c(C(c2ccncc2)c2c(O)n(-c3ccccc3C)c(=O)[nH]c2=O)c(=O)[nH]c1=O,-5%,5%,-3%,2%,1.1µM*,-7%
COC(=O)c1ccc(OC(=O)CS(=O)c2ccccc2[N+](=O)[O-])cc1 (stereo unspecified),2%,-32%,34%,-5%,22µM*,-18%
O=Cc1sc(=O)n(Cc2cccc(C(=O)O)c2)c1Cl,-2%,-2%,-6%,2%,3%,-30%
[N-]=[N+]=CC(=O)OCC(N)C(=O)O (stereo unspecified),nt,?,-6%,nt,nt,nt
SMILES,AmpC inh detg,Pf growth 96h,Pf growth 48h,SARS PLP yeast,Sm TGR block,AmpC no deterg
CCOC(=O)c1cnc(-n2nc(C)cc2C)nc1NCc1ccccc1,0%,15%,1.7µM*,-11%,1%,69%
CCNc1nc(NCc2ccccc2)nc(Oc2ccc(=O)[nH]n2)n1,0%,-20%,1µM*,15%,2%,-13%
Cc1nn(Cc2ccccc2Cl)c(C)c1C(=O)N(C)CC(=O)Nc1cccc(F)c1,?,?,13µM*,-5%,-29%,137%
COc1ccc(N2CCN(C(=O)CCNC(=O)c3ccc(C(C)(C)C)cc3)CC2)cc1,6%,?,10µM*,-4%,2%,174%
Brc1ccc(CSc2ccc3nnc(-c4ccccn4)n3n2)cc1,?,2.9µM*,2.6µM*,-11%,11%,49%
CCN(CC)CCCN1C(=O)C(O)=C(C(=O)c2sc(C)nc2C)C1c1ccc(C)o1 (stereo unspecified),4%,12%[5.75 µM],9%,5%,-29%,-5%
COC(=O)c1cc2n3ccccc3c(C)c(-c3ccccc3)c-2c1C(=O)OC,?,9.3µM*,nt,6%,-37%,7%
CCOc1cccc(CN2CCCC(CCC(=O)NCc3ccccc3F)C2)c1O (stereo unspecified),5%,1.5µM*,?,0%,-2%,-2%
Cc1ccc(Cl)cc1N1CCN(C(=O)c2cn(CC(C)C)c(=O)c3c2c2ccccc2n3C)CC1,18%,nt,nt,nt,-1%,nt
Cc1ccc(SCC(=O)c2ccc(CC(=O)O)s2)cc1,-7%,121%,50%,1%,30%,20µM*
COc1cccc(C(=O)NCCSCc2c(F)cccc2Cl)c1,?,?,42%,-10%,3%,-29%
CN1CCN(c2nc(-c3ccc(Cl)c(Cl)c3)nc3ccccc23)CC1,-2%,?,-25%,0%,-6%,-5%
COc1ccc(-c2cc(C(=O)Nc3c(C(=O)c4ccc(C)cc4)oc4ccccc34)no2)cc1,21%,nt,nt,nt,0%,nt
O=C(CCc1nc2cccnc2n1Cc1ccccc1)NCc1cccc(Cl)c1,-3%,nt,nt,nt,-4%,nt
CCOc1ncccc1C(=O)Nc1cc(S(=O)(=O)N2CCCCC2)ccc1C,-7%,9.3µM*,12µM*,3%,-1%,-26%
Cc1cc2c(NC(=O)Nc3ccc(C(F)(F)F)cc3)cccc2nn1,4%,9.3µM*,10µM*,1%,-29%,-21%
CC(=Nc1ccc(C)cc1C)c1sc2ccccc2c1O,-6%,0%,-44%,-2%,48%,-31%
